Test results taken from PubChem BioAssay (Tox21).
Records with an inconclusive call do not appear. A call without a number means that no potency is given here. Values without a mark were called inactive. Calls of active or inactive are those of the source. Unless noted, the call rests on the fitted dose curve; in most records, active means well fitted curve in the direction sought with a large enough effect in the repeat runs; inconclusive means weak or mixed curves; inactive means no such curve, though single readings can be large; an effect the other way counts as inactive or inconclusive.

Columns and labels:
[1] = qHTS assay to identify aromatase inhibitors - cell viability counter screen (AID 743084);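 further: cells stimulated with testosterone during compound exposure; nearly all actives have a fitted effect of over 55% in size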
[2] = biological target: Aryl hydrocarbon receptor (Homo sapiens) (UniProt P35869); test: qHTS assay to identify small molecule that activate the aryl hydrocarbon receptor (AhR) signaling pathway (AID 743085); further: nearly all actives have a fitted effect of over 15% in size; further: potency means the concentration at half of the fitted maximal effect;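 on activation: HG2L7.5c1 human HepG2 liver cells with stably integrated DRE-driven firefly reporter; series mostly up to about 70 µM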
How it was run: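 Measured in HG2L7.5c1 cells: CellTiter-Fluor signal (30 min incubation, 37C) for viability, then luciferase luminescence (30 min, room temperature). Compound contact time was 24 h at 37C, following a 5 h pre-incubation.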

[3] = qHTS assay to identify small molecule that activate the aryl hydrocarbon receptor (AhR) signaling pathway - cell viability counter screen (AID 743086);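 further: HepG2 liver cells carrying the AhR DRE luciferase reporter; series mostly up to about 70 µM; nearly all actives have a fitted effect of over 45% in size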
How it was run: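 Cytotoxicity counter screen: CellTiter-Fluor signal (30 min, 37 C) in 4000 HepG2 cells/well carrying the DRE-luciferase reporter, following 24 h compound exposure at 37 C.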

[4] = biological target: Peroxisome proliferator-activated receptor gamma (Homo sapiens) (UniProt P37231); test: qHTS assay to identify small molecule agonists of the peroxisome proliferator-activated receptor gamma (PPARg) signaling pathway (AID 743094; active means well fitted activation curve with a large enough effect in the signal ratio in the repeat runs, not every such curve was filed as active; the % refers to the signal ratio)
How it was run: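 GeneBLAzer PPARg UAS-bla HEK293H cells carrying a stably integrated beta-lactamase reporter were pre-incubated 5 h at 37C, then exposed to compounds in DMSO for 17 h at 37C; LiveBLAzer B/G FRET substrate was added for 1 h at room temperature and fluorescence read.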

[5] = biological target: Peroxisome proliferator-activated receptor gamma (Homo sapiens) (UniProt P37231); test: qHTS assay to identify small molecule antagonists of the peroxisome proliferator-activated receptor gamma (PPARg) signaling pathway (AID 743191; calls by dose curve; further: series mostly up to about 63 µM; nearly all actives have a fitted effect of over 30% in size)
How it was run: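 Beta-lactamase reporter under UAS control in HEK293H PPARg-bla cells; compound treatment 17 h at 37C. Read-out: fluorescence intensity after 1 h room-temperature incubation with LiveBLAzer B/G FRET substrate.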

[6] = qHTS assay to identify small molecule antagonists of the peroxisome proliferator-activated receptor gamma (PPARg) signaling pathway - cell viability counter screen (AID 743194); further: nearly all actives have a fitted effect of over 55% in size
How it was run: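 Viability was measured as CellTiter-Glo luminescence in GeneBLAzer PPARg UAS-bla HEK293H cells. These cells had been exposed 17 h at 37 C to compounds together with rosiglitazone at 50 nM final, with the beta-lactamase readout taken in the same wells.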

[7] = qHTS assay for small molecule agonists of the antioxidant response element (ARE) signaling pathway (AID 743202; active means well fitted activation curve with a large enough effect in the signal ratio in the repeat runs, not every such curve was filed as active; the % refers to the signal ratio)
How it was run: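 Quantitative high-throughput format in HepG2 cells bearing an integrated ARE-beta-lactamase reporter. Compound exposure lasted 16 h at 37 C, and fluorescence was read 2 h after adding LiveBLAzer B/G substrate at room temperature.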

[8] = qHTS assay for small molecule activators of the heat shock response signaling pathway - cell viability counter screen (AID 743209); further: nearly all actives have a fitted effect of over 50% in size
How it was run: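 CellSensor HSE-bla HeLa cells, plated overnight at 37 C/5% CO2, were exposed to compounds in DMSO for 5 h at 37 C. Viability was then read in the same wells by CellTiter-Glo luminescence after 30 min at room temperature.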

[9] = qHTS assay for small molecule activators of the heat shock response signaling pathway (AID 743210; active means well fitted activation curve with a large enough effect in the signal ratio in the repeat runs, with a control signal flat, not every such curve was filed as active; the % refers to the signal ratio;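 further: HeLa cells with beta-lactamase reporter driven by heat shock elements; series mostly up to about 63 µM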)
How it was run: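 HeLa HSE-bla cells, overnight plating; cpd in DMSO 5 h, 37 C; LiveBLAzer B/G FRET substrate 2.5 h RT; fluorescence intensity read.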

[10] = qHTS assay for small molecule agonists of the antioxidant response element (ARE) signaling pathway - cell viability counter screen (AID 743203; calls by dose curve; further: nearly all actives have a fitted effect of over 55% in size)
How it was run: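 CellSensor ARE-bla HepG2 cells, 2,000 per well, rested 5 hrs at 37C/5% CO2, then exposed to compound in DMSO for 16 hrs; viability read as CellTiter-Glo luminescence after 30 min at room temperature, in the reporter wells.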

Sequence of Aryl hydrocarbon receptor (Homo sapiens) (P35869 whole entry, looked up): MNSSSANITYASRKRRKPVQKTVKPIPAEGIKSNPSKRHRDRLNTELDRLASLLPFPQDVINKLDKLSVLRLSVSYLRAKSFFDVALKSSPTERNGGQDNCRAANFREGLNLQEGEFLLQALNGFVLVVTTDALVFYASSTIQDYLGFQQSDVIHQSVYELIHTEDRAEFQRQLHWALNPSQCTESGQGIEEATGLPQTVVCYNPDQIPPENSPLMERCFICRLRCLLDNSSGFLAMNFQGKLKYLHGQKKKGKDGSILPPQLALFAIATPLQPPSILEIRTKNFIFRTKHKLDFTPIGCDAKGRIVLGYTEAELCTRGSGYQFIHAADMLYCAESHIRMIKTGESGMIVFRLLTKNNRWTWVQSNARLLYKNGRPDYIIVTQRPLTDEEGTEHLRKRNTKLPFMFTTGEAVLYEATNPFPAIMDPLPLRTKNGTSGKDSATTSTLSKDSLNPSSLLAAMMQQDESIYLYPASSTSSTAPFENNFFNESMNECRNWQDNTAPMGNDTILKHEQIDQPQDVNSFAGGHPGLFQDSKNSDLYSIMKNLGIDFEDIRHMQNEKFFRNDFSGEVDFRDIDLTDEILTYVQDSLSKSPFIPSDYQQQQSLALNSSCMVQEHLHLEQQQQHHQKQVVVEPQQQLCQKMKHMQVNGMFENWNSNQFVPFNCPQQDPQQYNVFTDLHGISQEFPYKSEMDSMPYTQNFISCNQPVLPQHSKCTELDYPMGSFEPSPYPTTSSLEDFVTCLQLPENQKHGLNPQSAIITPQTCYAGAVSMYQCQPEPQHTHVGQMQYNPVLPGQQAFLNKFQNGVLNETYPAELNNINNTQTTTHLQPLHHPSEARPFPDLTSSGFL
Sequence of Peroxisome proliferator-activated receptor gamma (Homo sapiens) (P37231 whole entry, looked up): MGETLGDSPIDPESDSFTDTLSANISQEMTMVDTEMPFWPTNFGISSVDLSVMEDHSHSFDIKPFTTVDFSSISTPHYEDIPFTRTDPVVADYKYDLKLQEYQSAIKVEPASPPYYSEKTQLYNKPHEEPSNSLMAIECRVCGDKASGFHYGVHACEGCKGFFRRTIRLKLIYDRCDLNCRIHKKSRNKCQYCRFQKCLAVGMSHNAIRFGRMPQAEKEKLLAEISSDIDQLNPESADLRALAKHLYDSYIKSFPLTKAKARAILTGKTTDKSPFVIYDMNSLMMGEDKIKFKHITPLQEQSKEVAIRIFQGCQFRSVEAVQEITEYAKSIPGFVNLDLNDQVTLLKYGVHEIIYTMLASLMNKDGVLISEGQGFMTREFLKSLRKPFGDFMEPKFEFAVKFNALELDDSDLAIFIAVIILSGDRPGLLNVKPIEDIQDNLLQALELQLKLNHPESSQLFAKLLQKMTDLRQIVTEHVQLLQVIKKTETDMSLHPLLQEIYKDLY

Structure (SMILES)	Potency [1]	Potency [2]	Potency [3]	outcome [4]	Potency [5]	outcome [6]	Potency [7]	outcome [8]	outcome [9]	outcome [10]
NCCS	inactive	inactive	inactive	inactive	inactive	inactive	inactive	inactive	inactive	–
NNc1nnc(NN)c2ccccc12	inactive	29.8 µM (active)	inactive	inactive	inactive	inactive	inactive	inactive	inactive	inactive
CN(C)C(=O)CNC(=O)Cc1ccccc1	inactive	inactive	inactive	inactive	inactive	inactive	–	inactive	inactive	inactive
FC(F)(F)c1ccccc1-n1ccnc1	inactive	inactive	inactive	inactive	inactive	inactive	–	inactive	inactive	inactive
CC/C=C\CC1=C(C)CCC1=O	inactive	inactive	inactive	inactive	inactive	inactive	–	inactive	–	inactive
O=C(NCCc1c[nH]c2ccccc12)c1cccnc1	inactive	13.3 µM (active)	inactive	inactive	inactive	inactive	–	inactive	inactive	inactive
COc1cc(NS(=O)(=O)c2ccc(N)cc2)nc(OC)n1	inactive	inactive	inactive	inactive	inactive	inactive	–	inactive	inactive	inactive
Nc1nnc(-c2cccc(Cl)c2Cl)c(N)n1	inactive	inactive	inactive	inactive	inactive	inactive	–	inactive	–	inactive
COc1ccc(OC)c(Cl)c1	inactive	inactive	inactive	inactive	inactive	inactive	–	inactive	inactive	inactive
C=C(C)C(=O)OCCNC(C)(C)C	inactive	inactive	inactive	inactive	inactive	inactive	–	inactive	–	inactive
CC(C)CCCC(C)(C)O	inactive	inactive	inactive	inactive	inactive	inactive	inactive	inactive	–	–
CC(CN)CC(C)(C)CCN (centres undefined)	inactive	inactive	inactive	inactive	inactive	inactive	–	inactive	inactive	inactive
O=C1c2ccccc2C(=O)c2cc(S(=O)(=O)O)ccc21	inactive	inactive	inactive	inactive	inactive	inactive	–	inactive	inactive	inactive
CCCCCCCCOS(=O)(=O)O	inactive	inactive	inactive	inactive	inactive	inactive	–	inactive	–	inactive
CC(=C(CCOC(=O)C(C)C)SSC(CCOC(=O)C(C)C)=C(C)N(C=O)Cc1cnc(C)nc1N)N(C=O)Cc1cnc(C)nc1N	inactive	inactive	inactive	inactive	inactive	inactive	inactive	inactive	inactive	inactive
O=C(OCC(COC(=O)c1cccnc1)(COC(=O)c1cccnc1)COC(=O)c1cccnc1)c1cccnc1	inactive	inactive	inactive	inactive	inactive	inactive	–	inactive	–	inactive
COC(=O)CCCCCCCC(=O)OC	inactive	inactive	inactive	inactive	inactive	inactive	–	inactive	–	inactive
CC(=O)/C=C/C1C(C)=CCC(C)C1(C)C (centres undefined)	inactive	inactive	inactive	inactive	inactive	inactive	–	inactive	–	inactive
C=C(C)C(=O)OCCOP(=O)(O)OCCOC(=O)C(=C)C	inactive	inactive	inactive	inactive	inactive	inactive	inactive	inactive	inactive	–
C=Cc1ccccn1	inactive	inactive	inactive	inactive	inactive	inactive	inactive	inactive	inactive	–
Cc1cc(Cl)c(C)cc1Cl	inactive	inactive	inactive	inactive	inactive	inactive	inactive	inactive	–	–
CCCCCOC(=O)CCC	inactive	inactive	inactive	inactive	inactive	inactive	–	inactive	inactive	inactive
CCOC(=O)/C=C/c1ccccc1	inactive	inactive	inactive	inactive	inactive	inactive	–	inactive	–	inactive
OCCCCC(O)CO (centres undefined)	inactive	inactive	inactive	inactive	inactive	inactive	inactive	inactive	inactive	–
CN(C)c1ccc(C=O)cc1	inactive	inactive	inactive	inactive	inactive	inactive	–	inactive	inactive	–
Cc1ccccc1OCC(O)CO (centres undefined)	inactive	inactive	inactive	inactive	inactive	inactive	–	inactive	inactive	–
O=C1c2ccccc2C(=O)C1c1ccccc1	inactive	inactive	inactive	inactive	inactive	–	–	inactive	–	inactive
C=C(C)C(=O)OCC(C)(C)COC(=O)C(=C)C	inactive	inactive	inactive	inactive	inactive	inactive	–	inactive	inactive	–
